14 compounds from PubChem BioAssay (EPA / NIEHS) can be followed below.

Records with an inconclusive call do not appear. Calls of active or inactive are those of the source. Rule for the calls: active = hit-call score of the fitted dose curve at least 0.9, where 1 is the maximum; inconclusive = response in the unintended direction; inactive = score below 0.9.

The target of assay [1] is human Fibroblast Growth Factor Receptor 1 (FGFR1), FGFR1 (gene 2260) (UniProt P11362). Nature of the assay: NVS_ENZ_hFGFR1: NovaScreen (NVS) Enzymatic Assay for human Fibroblast Growth Factor Receptor 1 (FGFR1) (AID 2283159).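 For AC50: hits lower the signal so potencies describe inhibitors of the kinase.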 In outline:
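Cell-free recombinant kinase with fluorescent substrate, product separated by electrophoretic mobility shift; read 1 hour after dosing, loss of signal relative to DMSO. Initial screen in duplicate at 25 uM, actives followed in concentration series.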

Assay [2] concerns the target human FYN Proto-Oncogene, Src family Tyrosine Kinase (Fyn), FYN (gene 2534) (UniProt P06241). Nature of the assay: NVS_ENZ_hFyn: NovaScreen (NVS) Enzymatic Assay for human FYN Proto-Oncogene, Src family Tyrosine Kinase (Fyn) (AID 2283161). How it is done: NVS_ENZ_hFyn is a biochemical, single-readout assay that uses extracted gene-proteins in a cell-free assay. Measurements were taken 1 hour after chemical dosing in a 384-well plate.NVS_ENZ_hFyn is one of one assay component(s) measured or calculated from the NVS_ENZ_hFyn assay. It is designed to make measurements of enzyme activity, a form of enzyme reporter, as detected with fluorescence intensity signals by Fluorescence and electrophoretic mobility shift technology.Data from the assay component NVS_ENZ_hFyn was analyzed into 1 assay endpoint. This assay endpoint, NVS_ENZ_hFyn, was analyzed in the positive analysis fitting direction relative to DMSO as the negative control and baseline of activity. Using a type of enzyme reporter, loss-of-signal activity can be used to understand changes in the enzymatic activity as they relate to the gene FYN. Furthermore, this assay endpoint can be referred to as a primary readout, because this assay has produced multiple assay endpoints where this one serves a enzymatic activity function. To generalize the intended target to other relatable targets, this assay endpoint is annotated to the kinase intended target family, where the subfamily is non-receptor tyrosine kinase. […]

For assay [3], the target named is human c-Jun N-terminal Kinases (JNK2), MAPK9 (gene 5601) (UniProt P45984). The experiment in a line: NVS_ENZ_hJNK2: NovaScreen (NVS) Enzymatic Assay for human c-Jun N-terminal Kinases (JNK2) (AID 2283171). In outline: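 Chemicals first tested in duplicate at 25 uM, then in singleton concentration series up to 50 uM, against extracted JNK2 enzyme. Activity loss read by fluorescence with mobility-shift separation 1 h post-dose; DMSO baseline.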

Assay [4] has as its target human LYN Proto-Oncogene, Src family Tyrosine Kinase (LynA), LYN (gene 4067) (UniProt P07948). Nature of the assay: NVS_ENZ_hLynA: NovaScreen (NVS) Enzymatic Assay for human LYN Proto-Oncogene, Src family Tyrosine Kinase (LynA) (AID 2283173). In outline: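 Recombinant kinase with fluorescent substrate; product separated from substrate by electrophoretic mobility shift and read 1 h after dosing. Duplicate screen at 25 uM, then concentration-response up to 50 uM; activity scored as signal loss against DMSO.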

For assay [5], the target named is Protein deacetylase HDAC6 (Homo sapiens) (UniProt Q9UBN7). The experiment in a line: NVS_ENZ_hHDAC6: NovaScreen (NVS) Enzymatic Assay for human Histone Deacetylase 6 (HDAC6) (AID 2283164). In outline: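 Concentration-response runs up to 50 uM followed a duplicate 25 uM single-point screen. Deacetylase activity of recombinant human HDAC6 read by fluorescence after 1 h, with mobility-shift separation of substrate and product; DMSO as baseline.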

In assay [6] the target is Glycogen synthase kinase-3 beta (Homo sapiens) (UniProt P49841). The experiment in a line: NVS_ENZ_hGSK3b: NovaScreen (NVS) Enzymatic Assay for human Glycogen Synthase Kinase-3 beta (GSK3b) (AID 2283165). In outline: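 Recombinant enzyme with specific fluorescent substrate, 1 h, product separated by electrophoretic mobility shift. Primary duplicate screen at 25 uM; actives (e.g. 30% inhibition) followed in singleton concentration-response to 50 uM. Signal loss fitted versus DMSO.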

Assay [7] deals with human IkappaB Kinase alpha (IKKa), CHUK (gene 1147) (UniProt O15111). The experiment in a line: NVS_ENZ_hIKKa: NovaScreen (NVS) Enzymatic Assay for human IkappaB Kinase alpha (IKKa) (AID 2283167). The method, then:
NVS_ENZ_hIKKa is a biochemical, single-readout assay that uses extracted gene-proteins in a cell-free assay. Measurements were taken 1 hour after chemical dosing in a 384-well plate.NVS_ENZ_hIKKa is one of one assay component(s) measured or calculated from the NVS_ENZ_hIKKa assay. It is designed to make measurements of enzyme activity, a form of enzyme reporter, as detected with fluorescence intensity signals by Fluorescence and electrophoretic mobility shift technology.Data from the assay component NVS_ENZ_hIKKa was analyzed into 1 assay endpoint. This assay endpoint, NVS_ENZ_hIKKa, was analyzed in the positive analysis fitting direction relative to DMSO as the negative control and baseline of activity. Using a type of enzyme reporter, loss-of-signal activity can be used to understand changes in the enzymatic activity as they relate to the gene CHUK. Furthermore, this assay endpoint can be referred to as a primary readout, because this assay has produced multiple assay endpoints where this one serves a enzymatic activity function. To generalize the intended target to other relatable targets, this assay endpoint is annotated to the kinase intended target family, where the subfamily is serine/threonine kinase.
Binding assays used specific radioligands (tritiated, iodinated) with non-radioactive competitive displacement ligands in agonist or antagonist protocols (as indicated) and various reference compounds and inhibitors to titrate specific binding to receptors and transporters. Most enzyme assays (CYPs, kinases, phosphatases, proteases, HDACs) used recombinant protein and specific substrates (fluorescence mostly, some colorimetric and radioactive) and inhibitors, followed by a biochemical separation of substrate and product. All assays for the biochemical HTS were initially run in duplicate at a single concentration (10 uM for CYP450 assays and 25 uM for all others). […]

Assay [8] addresses human Insulin Receptor (InsR), INSR (gene 3643) (UniProt P06213). Nature of the assay: NVS_ENZ_hInsR: NovaScreen (NVS) Enzymatic Assay for human Insulin Receptor (InsR) (AID 2283168). The gist of the method: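 Cell-free enzyme assay read 1 h post-dose by fluorescence after substrate/product mobility-shift separation. Duplicate 25 uM primary screen, then singleton concentration-response up to 50 uM for compounds passing threshold; loss of signal vs DMSO.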

The target in assay [9] is human Janus Kinase 2 (Jak2), JAK2 (gene 3717) (UniProt O60674). Nature of the assay: NVS_ENZ_hJak2: NovaScreen (NVS) Enzymatic Assay for human Janus Kinase 2 (Jak2) (AID 2283169). The gist of the method: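 Single-point duplicate screen at 25 uM, with hits run in concentration series to a 50 uM top dose. Substrate-product separation by mobility shift with fluorescence detection, 1 h post-dosing; DMSO baseline.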

Assay [10] addresses Histone deacetylase 3 (Homo sapiens) (UniProt O15379). Nature of the assay: NVS_ENZ_hHDAC3: NovaScreen (NVS) Enzymatic Assay for human Histone Deacetylase 3 (HDAC3) (AID 2283163). In outline: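 Cell-free enzyme format: loss of fluorescent product after mobility-shift separation, 1 h incubation, recombinant human HDAC3. Single 25 uM duplicate screen first, then concentration series to a 50 uM top for hits; DMSO as baseline.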

Chain of human IkappaB Kinase alpha (IKKa), CHUK (gene 1147) (O15111 whole entry, looked up): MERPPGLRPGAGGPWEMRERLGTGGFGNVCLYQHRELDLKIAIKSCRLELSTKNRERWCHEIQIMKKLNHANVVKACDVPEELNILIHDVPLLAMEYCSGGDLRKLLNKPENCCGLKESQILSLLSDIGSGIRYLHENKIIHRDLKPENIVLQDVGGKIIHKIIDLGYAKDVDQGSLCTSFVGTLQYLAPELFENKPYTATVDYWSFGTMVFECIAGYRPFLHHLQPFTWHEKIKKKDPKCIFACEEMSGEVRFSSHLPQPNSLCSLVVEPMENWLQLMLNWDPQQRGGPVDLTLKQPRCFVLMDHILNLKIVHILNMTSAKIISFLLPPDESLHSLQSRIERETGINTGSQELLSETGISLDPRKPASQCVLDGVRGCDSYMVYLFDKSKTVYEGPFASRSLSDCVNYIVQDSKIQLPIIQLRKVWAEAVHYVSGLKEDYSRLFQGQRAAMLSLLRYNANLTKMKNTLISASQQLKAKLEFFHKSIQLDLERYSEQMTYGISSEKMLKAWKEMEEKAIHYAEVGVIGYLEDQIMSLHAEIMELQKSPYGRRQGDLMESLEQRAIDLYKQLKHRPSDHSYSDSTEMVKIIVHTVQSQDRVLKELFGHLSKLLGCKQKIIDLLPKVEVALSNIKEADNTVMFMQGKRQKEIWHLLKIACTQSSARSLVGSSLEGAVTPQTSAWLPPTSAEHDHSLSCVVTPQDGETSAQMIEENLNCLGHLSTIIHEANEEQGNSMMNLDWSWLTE
Chain of Protein deacetylase HDAC6 (Homo sapiens) (Q9UBN7 whole entry, looked up): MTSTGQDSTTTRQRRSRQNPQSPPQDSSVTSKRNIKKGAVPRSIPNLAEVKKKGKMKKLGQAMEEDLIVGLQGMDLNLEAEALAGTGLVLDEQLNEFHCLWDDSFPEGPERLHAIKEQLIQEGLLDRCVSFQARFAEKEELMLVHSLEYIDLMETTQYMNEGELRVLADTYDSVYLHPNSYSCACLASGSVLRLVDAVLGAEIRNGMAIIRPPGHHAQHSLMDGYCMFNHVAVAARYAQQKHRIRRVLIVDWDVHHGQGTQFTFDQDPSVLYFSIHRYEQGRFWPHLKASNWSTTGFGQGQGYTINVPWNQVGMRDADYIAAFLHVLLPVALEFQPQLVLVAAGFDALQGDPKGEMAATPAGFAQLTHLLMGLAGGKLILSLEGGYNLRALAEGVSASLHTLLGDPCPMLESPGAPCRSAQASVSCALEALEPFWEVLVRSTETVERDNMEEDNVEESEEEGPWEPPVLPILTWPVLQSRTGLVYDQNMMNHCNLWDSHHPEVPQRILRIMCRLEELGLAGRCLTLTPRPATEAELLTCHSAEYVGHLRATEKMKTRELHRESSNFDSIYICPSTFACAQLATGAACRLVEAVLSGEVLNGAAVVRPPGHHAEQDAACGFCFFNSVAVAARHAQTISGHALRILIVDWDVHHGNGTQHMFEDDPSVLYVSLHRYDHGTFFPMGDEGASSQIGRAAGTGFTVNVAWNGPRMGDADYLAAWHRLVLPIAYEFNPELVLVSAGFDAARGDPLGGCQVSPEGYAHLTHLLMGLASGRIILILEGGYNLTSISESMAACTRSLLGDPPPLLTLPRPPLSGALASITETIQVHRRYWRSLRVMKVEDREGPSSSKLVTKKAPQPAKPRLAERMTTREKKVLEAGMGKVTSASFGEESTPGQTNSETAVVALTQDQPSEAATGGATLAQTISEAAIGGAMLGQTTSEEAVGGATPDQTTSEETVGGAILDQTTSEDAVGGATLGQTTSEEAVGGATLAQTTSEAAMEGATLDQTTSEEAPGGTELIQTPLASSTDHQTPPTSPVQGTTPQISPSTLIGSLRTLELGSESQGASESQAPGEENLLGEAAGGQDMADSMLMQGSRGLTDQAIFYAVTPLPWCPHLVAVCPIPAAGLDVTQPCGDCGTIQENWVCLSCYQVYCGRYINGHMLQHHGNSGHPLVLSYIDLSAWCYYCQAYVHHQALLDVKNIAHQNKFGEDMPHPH
Chain of human c-Jun N-terminal Kinases (JNK2), MAPK9 (gene 5601) (P45984 whole entry, looked up): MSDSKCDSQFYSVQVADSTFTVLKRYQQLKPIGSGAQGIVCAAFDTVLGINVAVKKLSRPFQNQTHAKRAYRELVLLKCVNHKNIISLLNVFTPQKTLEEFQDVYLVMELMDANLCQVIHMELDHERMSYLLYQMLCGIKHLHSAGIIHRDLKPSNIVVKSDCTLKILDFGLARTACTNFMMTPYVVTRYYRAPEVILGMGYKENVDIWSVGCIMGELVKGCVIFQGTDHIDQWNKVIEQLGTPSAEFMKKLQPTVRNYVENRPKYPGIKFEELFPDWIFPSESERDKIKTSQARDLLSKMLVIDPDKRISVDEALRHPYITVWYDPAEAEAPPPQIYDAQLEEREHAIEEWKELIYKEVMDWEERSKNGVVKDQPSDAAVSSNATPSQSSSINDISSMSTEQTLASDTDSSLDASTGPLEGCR
Chain of human Fibroblast Growth Factor Receptor 1 (FGFR1), FGFR1 (gene 2260) (P11362 whole entry, looked up): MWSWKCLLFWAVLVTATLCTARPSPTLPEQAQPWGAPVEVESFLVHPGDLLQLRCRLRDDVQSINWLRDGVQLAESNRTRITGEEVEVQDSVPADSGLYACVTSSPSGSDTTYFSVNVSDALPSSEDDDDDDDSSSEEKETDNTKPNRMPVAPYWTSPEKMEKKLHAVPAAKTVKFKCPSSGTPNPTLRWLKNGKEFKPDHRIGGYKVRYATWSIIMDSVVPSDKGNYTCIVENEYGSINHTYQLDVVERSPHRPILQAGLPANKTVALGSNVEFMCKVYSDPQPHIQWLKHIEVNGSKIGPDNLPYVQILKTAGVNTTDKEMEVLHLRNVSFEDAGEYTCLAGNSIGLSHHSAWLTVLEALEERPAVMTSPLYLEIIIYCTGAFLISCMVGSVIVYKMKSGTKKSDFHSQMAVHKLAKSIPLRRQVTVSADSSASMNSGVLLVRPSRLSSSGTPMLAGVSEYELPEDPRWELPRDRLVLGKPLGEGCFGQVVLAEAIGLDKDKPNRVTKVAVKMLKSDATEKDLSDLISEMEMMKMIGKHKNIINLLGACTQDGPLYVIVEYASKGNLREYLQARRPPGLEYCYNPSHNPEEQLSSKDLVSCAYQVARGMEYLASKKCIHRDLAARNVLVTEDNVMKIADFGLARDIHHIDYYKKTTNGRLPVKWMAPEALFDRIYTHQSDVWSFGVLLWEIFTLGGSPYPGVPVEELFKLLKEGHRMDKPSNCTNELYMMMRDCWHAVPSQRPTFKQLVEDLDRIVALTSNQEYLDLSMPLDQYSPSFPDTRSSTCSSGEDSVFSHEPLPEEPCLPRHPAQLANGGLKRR
Chain of Glycogen synthase kinase-3 beta (Homo sapiens) (P49841 whole entry, looked up): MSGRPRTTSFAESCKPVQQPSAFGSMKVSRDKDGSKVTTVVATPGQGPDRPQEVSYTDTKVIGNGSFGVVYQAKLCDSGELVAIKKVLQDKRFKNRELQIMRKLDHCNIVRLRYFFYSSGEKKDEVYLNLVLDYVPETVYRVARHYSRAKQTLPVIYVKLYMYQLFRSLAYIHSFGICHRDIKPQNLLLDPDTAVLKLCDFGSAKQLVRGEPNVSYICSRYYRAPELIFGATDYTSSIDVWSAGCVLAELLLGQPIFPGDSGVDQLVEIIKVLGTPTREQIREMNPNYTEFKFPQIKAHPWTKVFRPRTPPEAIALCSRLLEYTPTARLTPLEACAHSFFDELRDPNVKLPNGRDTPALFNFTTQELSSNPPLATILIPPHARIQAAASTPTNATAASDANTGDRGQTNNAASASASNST
Chain of human LYN Proto-Oncogene, Src family Tyrosine Kinase (LynA), LYN (gene 4067) (P07948 whole entry, looked up): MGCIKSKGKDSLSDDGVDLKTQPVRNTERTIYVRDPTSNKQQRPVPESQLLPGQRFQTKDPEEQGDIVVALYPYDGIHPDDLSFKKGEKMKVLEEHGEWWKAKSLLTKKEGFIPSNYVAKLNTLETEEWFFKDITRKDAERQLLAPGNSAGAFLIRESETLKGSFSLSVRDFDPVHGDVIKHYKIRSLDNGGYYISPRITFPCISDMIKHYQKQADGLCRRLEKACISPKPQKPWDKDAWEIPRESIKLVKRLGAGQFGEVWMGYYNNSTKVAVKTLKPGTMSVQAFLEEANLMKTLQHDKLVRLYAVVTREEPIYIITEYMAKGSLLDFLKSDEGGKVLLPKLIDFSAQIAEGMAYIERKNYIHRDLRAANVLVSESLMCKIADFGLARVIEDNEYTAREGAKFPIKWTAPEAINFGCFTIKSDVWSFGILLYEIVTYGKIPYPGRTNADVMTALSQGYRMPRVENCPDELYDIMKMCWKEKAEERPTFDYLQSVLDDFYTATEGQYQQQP
Chain of human FYN Proto-Oncogene, Src family Tyrosine Kinase (Fyn), FYN (gene 2534) (P06241 whole entry, looked up): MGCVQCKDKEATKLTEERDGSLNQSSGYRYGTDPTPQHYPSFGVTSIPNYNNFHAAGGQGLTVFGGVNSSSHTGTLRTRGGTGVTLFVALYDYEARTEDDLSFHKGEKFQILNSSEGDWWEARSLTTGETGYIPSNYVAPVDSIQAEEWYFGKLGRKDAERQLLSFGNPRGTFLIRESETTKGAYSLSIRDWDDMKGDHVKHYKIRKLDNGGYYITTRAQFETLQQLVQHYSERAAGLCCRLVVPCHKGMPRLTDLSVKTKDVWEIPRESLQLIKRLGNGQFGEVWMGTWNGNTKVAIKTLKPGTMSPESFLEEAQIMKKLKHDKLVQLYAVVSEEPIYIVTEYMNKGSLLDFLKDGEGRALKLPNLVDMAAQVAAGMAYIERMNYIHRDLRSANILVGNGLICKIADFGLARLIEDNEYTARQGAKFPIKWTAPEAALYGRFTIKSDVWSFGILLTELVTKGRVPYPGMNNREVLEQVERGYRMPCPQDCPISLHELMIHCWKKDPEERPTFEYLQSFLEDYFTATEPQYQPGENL

`O=C(N[C@H]1CN2CCC1CC2)c1ccc2c(c1)OCCO2`: the compound was classed as inactive in assay [1], in [2], in assay [3] and in [4].

As to `N#Cc1cccnc1`, the compound was called inactive in assay [1], in [5], in assay [6], in assay [7], in [8] and in assay [9]. Besides, the result in [3] was inactive.

Consider `CCCCCCCCCCCCc1cccc(S(=O)(=O)O)c1`, for which the AC50 in assay [1] was 11.4 µM (active); in assay [5], 13.7 µM (active); in assay [6], 25.3 µM (active); in assay [7], 40.9 µM (active).

Regarding `OCCN(CCO)CCO`, the outcome in assay [4] was inactive.

Take `O=C(O)C1(c2ccc3c(c2)OC[C@H](Cc2ccc(-c4ccccc4)cc2)[C@H]3O)CCCC1`: the compound was called inactive in assay [1].

For the compound `CC(C)O.CC(C)O.OCCN(CCO)CCO.OCCN(CCO)CCO.[Ti]`, the AC50 in assay [1] is 1.9 µM (active); in assay [2], 0.0034 µM (active); in assay [6] it was 0.00229 µM (active). Also, the result in assay [3] was inactive.

As to `Oc1cc(Cl)c(Cl)cc1Cl`, the compound was classed as inactive in assay [10] and in assay [6].

For the compound `COc1nn(C(=O)NS(=O)(=O)c2ccccc2OC(F)(F)F)c(=O)n1C`, the call in [1] was inactive.

Regarding `Cc1cc(C)cc(C)c1`, the result in assay [8] was inactive.

Regarding `Clc1cccc(Cl)c1Cl`, the call in [1] and in assay [7] was inactive.

Turning to `CC(C)(C)c1ccccc1O`, the compound was classed as inactive in assay [6].

With `CN(C)C(=S)S`, the result in assay [9] was inactive.

Take `Clc1cccc(Cl)c1`: the outcome in assay [6] was inactive.

In the case of `CCCCCCCCCCCCOS(=O)(=O)O`, the AC50 in [1] is 13.9 µM (active). In addition, the compound was classed as inactive in assay [5].
